# CHOP inh: blocks CHOP induction under ER stress; CHO-K1 CHOP-promoter luciferase, tunicamycin-induced, 15-18 h; inhibition, % at 10 µM; hit rate 3.8% among 220,000; AID 2732;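 active = compounds that reduced the stress-induced luciferase reporter signal by more than about 70% of percent inhibition, limit read from the data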;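 note: 0% = tunicamycin plus vehicle and 100% = wells without tunicamycin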
# L major viab: reduces viability of Leishmania major promastigotes; hit rate 9% among 200,000; resazurin fluorescence viability; inhibition, % at 10 µM; AID 1063; in the data active = inhibition above about 50%;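 note: promastigotes grown with compound for 44 hours at 28 °C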
# WT yeast gro inh: growth inhibition of WT yeast, mitochondrial fusion screen; mitochondrial fusion phenotypic screen, WT strain; inhibition, % at 10 µM; hit rate 2.1% among 190,000; in the data active = inhibition above about 58%; tested in S. cerevisiae
# RAM inhibit: inhibitors of the yeast RAM network. inhibition, % at 50 µM. hit rate 1.8% among 190,000. S. cerevisiae dse1pr::URA3 reporter, 5-FOA growth OD615, 2 d; analog-sensitive cbk1-as2 kinase mutant strain. AID 868;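 active = inhibition above a set limit, 3 SD over mean compound inhibition, cut at about 8.4% in these data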;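 note: 0% = DMSO-only wells with no growth and 100% = 10 µM 1-NA-PP1 full growth; inhibition rescues growth on 5-FOA so higher OD means more RAM inhibition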
# Numbers without * were called inactive; nt = no result shown. In the library only some 13% were active in any assay of this set; here they are far more common.
SMILES,CHOP inh,L major viab,WT yeast gro inh,RAM inhibit
COc1ccc(NC(=O)CN(c2ccccc2)S(=O)(=O)N(C)C)cc1Cl,7.7,9.1,11.5,0.1
CCOC(=O)c1ccc(NC(=S)NCCc2ccccc2)cc1,54.0,43.8,11.8,1.7
COc1ccc(S(=O)(=O)NCc2ccco2)cc1N(C)S(=O)(=O)c1ccccc1,2.9,59.5*,-1.8,2.9
COc1ccc(CCNC(=O)CSc2nc(C)nc3sccc23)cc1OC,-3.0,nt,nt,nt
O=C(c1cccnc1Cl)N1CCOCC1,5.3,1.0,0.3,0.5
CCN1C(c2ccccc2)C(C)C(=O)C(C)C1c1ccccc1 (centres undefined),56.6,-0.2,80.8*,0.0
COc1ccc(-c2[nH]ncc2C=O)cc1OC,12.0,-2.1,-5.5,1.1
O=C(CNc1cccc2ccccc12)N/N=C/c1ccc([N+](=O)[O-])cc1,72.3*,-5.1,-9.9,3.6
Cc1cc(NC(=O)c2ccc(S(=O)(=O)N3CCOCC3)cc2)no1,11.9,54.3*,-2.1,1.6
COc1cccc(/C=N/NC(=O)C(=O)Nc2ccccc2OC(F)(F)C(F)F)c1O,78.1*,97.1*,3.4,3.9
C=CCc1ccc(O)c(-c2cc(CC=C)ccc2O)c1,28.7,-8.5,73.6*,-1.8
CCOc1ccc(NS(=O)(=O)c2ccc3[nH]cc(C(=O)NCC4CCCO4)c(=O)c3c2)cc1 (centres undefined),-14.1,-6.5,-11.9,9.3*
N#CC1CC(c2ccccc2)=NN1c1ccccc1[N+](=O)[O-] (centres undefined),19.3,27.5,12.5,3.9
Nc1nc(NCc2ccccc2)nc(NCCO)c1[N+](=O)[O-],23.7,nt,nt,nt
CN(C(=O)COc1ccccc1C(=O)NCCOc1ccccc1)c1ccccc1,79.2*,21.0,3.8,-0.8
CCCC(c1nnnn1CC1CCCO1)N1CCN(c2nc3ccccc3s2)CC1 (centres undefined),22.0,94.5*,5.6,2.8
CSc1ccccc1C(=O)C1CCCN(C(=O)c2csnn2)C1 (centres undefined),31.6,-3.9,-2.2,0.9
O=c1[nH][nH]c(-c2ccccc2O)c1C(C[N+](=O)[O-])c1cccc(Cl)c1 (centres undefined),2.6,100.3*,-8.9,-0.5
Cc1ccccc1NC(=O)COC(=O)/C=C/c1cn(-c2ccccc2)nc1-c1cccnc1,34.8,52.9*,8.8,0.8
CCc1cccc(CC)c1NC(=O)/C(C#N)=C/c1ccccc1C(F)(F)F,83.9*,97.4*,68.4*,3.3
CCOC(=O)N1CCC(N2C(=O)c3ccccc3C2Nc2ccc(S(=O)(=O)N3CCCCC3)cc2)CC1 (centres undefined),14.7,12.1,6.7,1.0
Nc1cc2c(cc1O)CCCC2,1.4,0.2,21.8,1.1
COc1ccc(-n2c(C)cc(C)c(C(C)=O)c2=S)cc1,-11.7,-0.7,-4.8,2.2
CCOC(=O)c1sc(-c2ccccc2)cc1NC(=O)Nc1ccccc1,51.9,7.5,32.6,5.7
COc1cc2c(cc1OC)C(C1C(=O)CCCC1=O)N(C(=O)CCl)CC2 (centres undefined),24.4,29.0,-8.9,0.4
SMILES,CHOP inh,L major viab,WT yeast gro inh,RAM inhibit
O=C(Nc1ncccn1)c1cc([N+](=O)[O-])cc([N+](=O)[O-])c1,-9.4,98.7*,-11.4,1.2
C/C(=N/NC(=O)CNC(=O)c1cccnc1)c1ccco1,-9.7,nt,nt,nt
CCc1ccc(S(=O)(=O)ON2C(=O)c3ccccc3C2=O)cc1,95.1*,-5.4,-2.1,-1.3
N#C/C(C(N)=O)=c1/ccc2c(c1)N1C3=C(CCCC3)CC3CCCCC31N=2 (centres undefined),82.4*,73.5*,30.5,8.4
CSc1ccccc1NC(=O)CN(C)CC(=O)Nc1ccccc1F,14.2,-5.3,-18.0,2.6
CCOC(=O)C1=C(CBr)NC(=O)NC1C (centres undefined),-1.7,6.6,9.8,1.2
Nc1cc(=O)[nH]c(=S)n1-c1ccccc1,-26.0,-6.4,59.1*,-0.4
COC(=O)c1ccc(N2CCCCC2)c(NS(=O)(=O)c2ccc(C)cc2)c1,20.2,96.7*,52.5,10.6*
Cc1cc(NC(=O)CSc2nnc(-c3ccc4c(c3)OCCO4)o2)no1,53.4,-5.0,-0.3,2.9
NC(=O)c1c(NC(=O)c2ccncc2)sc2c1CCCC2,-1.1,13.6,-5.1,5.5
CCCS(=O)(=O)N1CCC(C(=O)N2CCN(Cc3ccccc3)CC2)CC1,-27.9,-2.3,1.1,0.7
CC(=O)OC1CSC2c3ccccc3C(=O)N2Cc2sccc21 (centres undefined),10.4,4.0,-7.6,0.0
COc1ccc(C(=O)NN/C(C)=C/C(=O)C(F)(F)C(F)(F)C(F)(F)F)cc1,37.4,-7.2,11.5,-1.4
COc1ccc(Cl)cc1/C=C(\C#N)C(N)=O,-13.3,20.2,0.3,0.1
CCCCCCNCc1ccc(Br)cc1,23.2,86.1*,2.0,0.2
COc1ccc2nc(N=Nc3c(O)ccc4ccccc34)sc2c1,30.5,98.6*,12.1,1.5
COc1ccc(/C=C/C(=O)c2ccc(O)cc2)cc1,-56.7,2.5,4.6,-0.4
Cc1ccccc1NC(=S)NC(=O)CCc1ccccc1,50.1,99.8*,12.1,1.0
O=C(Nc1ccc(N2CCOCC2)c(Cl)c1)c1cccc(F)c1,-15.5,-0.7,13.5,2.8
O=C1CC(c2ccccc2Cl)=NN(c2ncnc3ccccc23)C1=O,-14.2,83.0*,-17.1,5.5
COc1ccc(-c2cc(=O)c3ccccc3s2)cc1,60.8,2.8,1.9,8.8*
CC(=O)N1CCc2cc(S(=O)(=O)NC(CC(C)C)C(=O)N3CCc4ccccc4C3)ccc21 (centres undefined),-9.8,72.7*,-13.9,0.3
CCc1nc(NCC2CCCO2)c(C#N)c2c1COC(C)(C)C2 (centres undefined),25.6,2.8,3.3,0.2
CSc1ccc(Cl)c(C(=O)NCCOc2ccccc2)c1,-3.3,-4.9,11.3,0.9
O=C(NCCCn1ccnc1)c1noc2c1CCc1ccccc1-2,-13.3,88.4*,-9.1,0.5
SMILES,CHOP inh,L major viab,WT yeast gro inh,RAM inhibit
O=C(CSCc1ccc([N+](=O)[O-])cc1)Nc1ccc(S(=O)(=O)N2CCCCCC2)cc1,22.9,7.9,37.0,10.2*
CCOCCCNC(=O)C(c1ccc(C)cc1)N(Cc1cccs1)C(=O)CNC(C)=O (centres undefined),33.3,4.4,-14.3,-1.1
COC(=O)C1CCN(C2=C(NS(=O)(=O)c3ccc(Cl)cc3)C(=O)c3ccccc3C2=O)CC1,8.9,nt,nt,nt
COc1cc(C2NC(=O)CS2)cc(OC)c1OC (centres undefined),17.7,86.4*,-4.1,0.0
Cc1cccn2c(=O)c3cc(C#N)c(=N)n(CCCN4CCOCC4)c3nc12,nt,89.2*,nt,nt
COc1ccc(S(=O)(=O)N2CCOCC2)cc1NC(=O)CN(C)Cc1c(F)cccc1Cl,12.8,18.8,31.7,1.2

# Screening data: PubChem, several laboratories
